Values joined by “and” are separate entries in the source; they are usually repeats but may differ in a detail not shown here. Equal values may be shown once. For part of these data: Entries with a potency or affinity are not part of this list. Active and inactive are the calls of the source.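 The calls were made as follows, unless noted: active = thallium flux through the channel raised or lowered by more than 3 SD from vehicle-only wells, actives on both sides; inactive = the rest.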
How the values were obtained:
[1] = polyglutamine-triggered caspase-3 activation inhibitors, cell-based (AID 1583); conditions: polyglutamine-induced caspase-3 activation, cell assay; stronger effect = higher value;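 tested at 10 µM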
[2] = suppressors of polyQ aggregation in yeast, 75Q-TubU reporter (AID 1593); conditions: Yeast 75Q polyglutamine aggregation reporter
[3] = rescue of polyQ-huntingtin neuronal dysfunction in worms, whole organism, C. elegans mechanosensory neurons, N-terminal huntingtin (AID 1599); conditions: touch response, stronger effect = higher value
[4] = inhibitors of mitochondrial cytochrome c release, biochemical, purified mitochondria (AID 1603); conditions: stronger effect = lower value;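 also: mouse liver mitochondria challenged with calcium chloride; signal normalized to the plate average as 100%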
[5] = inhibitors of polyQ protein aggregation (AID 1604); conditions: polyglutamine-induced protein aggregation inhibition assay; stronger effect = higher value; tested at 2.5 µM
[6] = enhancers of glutamate uptake in motor neurons, MN-1 cell line (AID 1612); conditions: MN-1 motor neuron cells, stronger effect = higher value;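 also: tested at 1 µM final; 0% = mean of DMSO vehicle wells on each plate; positive means more glutamate uptake than control and negative means less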
[7] = suppressors of polyglutamine aggregation in yeast, 75Q-TubH (AID 1616); conditions: S. cerevisiae 75Q-TubH polyglutamine aggregation suppression; stronger effect = higher value
[8] = hESC survival regulators, cell-based (AID 493140; call rule not given here;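 also: cells exposed to compounds for four days before counting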); conditions: human embryonic stem cell survival screen; stronger effect = higher value
[9] = modulation of C. elegans fzo-1 (AID 1259413; call rule not given here;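 also: fzo-1 mutant C. elegans worms in liquid wells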); conditions: C. elegans fzo-1 modulator screen, mean read-out; stronger effect = higher value
[10] = viability rescue of complex I mutant cybrids, primary screen, cell-based, galactose medium, ATP luminescence (AID 1645843;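 active = z-score of at least 1.8 in each of two replicates, scored against plate mean and spread of sample wells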;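 also: positive z means more ATP and so rescue of galactose-driven cybrid death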); conditions: complex I mutant cybrid cells, 72 h, stronger effect = higher value
[11] = test system: F380Y/beta1; assay: modulators of BK channel variants, profiling panel, selectivity assay, cell-based, U2OS BacMam, thallium flux, beta subunits (AID 1259406); conditions: at 30 µM;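 also: initial slope of Thallos dye fluorescence rise after thallium is added; log ratio against the mean of 0.3% DMSO vehicle wells on the same plate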
[12] = test system: F380Y/beta2Delta; assay: as above; conditions: at 30 µM
[13] = test system: F380Y/beta4; assay: as above; conditions: at 30 µM
[14] = biological target: Calcium-activated potassium channel subunit alpha-1 (Homo sapiens) + Leucine-rich repeat-containing protein 26 (Homo sapiens) (UniProt Q12791+Q2I0M4); assay: as above; conditions: F380Y/Slo1WT/gamma1, at 30 µM
[15] = test system: R275C; assay: as above; conditions: at 30 µM
[16] = test system: R275C/beta1; assay: as above; conditions: at 30 µM
[17] = test system: R275C/beta2Delta; assay: as above; conditions: at 30 µM
[18] = test system: R275C/beta4; assay: as above; conditions: at 30 µM
[19] = test system: R275C/Slo1WT/beta2; assay: as above; conditions: at 30 µM
[20] = test system: Neuropilin-2 / VEGF-C interaction (human); assay: inhibitors of NRP2–VEGF-C binding, biochemical, microplate binding format, z-score (AID 743281; call rule not given here); conditions: microplate NRP2/VEGF-C binding assay; stronger effect = lower value

Sequence of Calcium-activated potassium channel subunit alpha-1 (Homo sapiens) + Leucine-rich repeat-containing protein 26 (Homo sapiens) (Q2I0M4 whole entry, looked up, one chain of several): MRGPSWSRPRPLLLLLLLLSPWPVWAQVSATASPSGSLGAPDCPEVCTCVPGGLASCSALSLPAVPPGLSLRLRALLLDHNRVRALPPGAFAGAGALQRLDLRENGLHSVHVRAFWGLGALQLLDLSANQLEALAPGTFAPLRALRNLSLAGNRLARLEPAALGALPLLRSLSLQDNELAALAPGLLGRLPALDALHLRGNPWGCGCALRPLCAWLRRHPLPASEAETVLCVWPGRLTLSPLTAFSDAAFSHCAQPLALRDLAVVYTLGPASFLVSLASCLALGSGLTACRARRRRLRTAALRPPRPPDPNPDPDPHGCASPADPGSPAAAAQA

Row | SMILES | inhibition [1] [%] | score [2] | rescue above control [3] | cytochrome c release ratio [4] | inhibition of aggregation [5] [%] | glutamate uptake change [6] [%] | aggregation suppression score [7] | survival [8] | mean signal [9] | z-score [10] | log fold change Tl+ flux [11] | log fold change Tl+ flux [12] | log fold change Tl+ flux [13] | log fold change Tl+ flux [14] | log fold change Tl+ flux [15] | log fold change Tl+ flux [16] | log fold change Tl+ flux [17] | log fold change Tl+ flux [18] | log fold change Tl+ flux [19] | z-score [20]
1 | c1ccc2c(c1)CCCC2C1=NCCN1 (configuration not stated) | -4.42 | 1.43 | 7.66 | 0.63 | 56.8 | 6.14 | 1.06 | 6 (inactive) | 221 (inactive) | 0.18 (inactive) and 0.17 (inactive) | 0.041 (inactive) | -0.0151 (inactive) | 0.00535 (inactive) | 0.0123 (inactive) | -0.00319 (inactive) | -0.00185 (inactive) | -0.0361 (inactive) | 0.0129 (inactive) | 0.0141 (inactive) | –
2 | NCC(=O)CCC(=O)O | – | – | – | – | – | – | – | – | 245 (inactive) | 0.925 (inactive) | -0.00533 (inactive) | -0.0239 (inactive) | 0.0148 (inactive) | 0.011 (inactive) | -0.000596 (inactive) | -0.0231 (inactive) | -0.0499 (inactive) | -0.0959 (inactive) | -0.117 (active) | –
3 | CCCCNC(=O)NS(=O)(=O)c1ccc(C)cc1 | -1.59 | 1.02 | -3.14 | 0.7 | 52.6 | -18.9 | 0.871 | 25.3 (inactive) | 261 (inactive) | 0.82 (inactive) and -0.58 (inactive) and 0.93 (inactive) | 0.0157 (inactive) | 0.0378 (inactive) | 0.00157 (inactive) | -0.0258 (inactive) | -0.0266 (inactive) | -0.0147 (inactive) | 0.0266 (inactive) | -0.00534 (inactive) | -0.00827 (inactive) | –
4 | CCN(CC)CCOC(=O)C1(C2CCCCC2)CCCCC1 | -0.16 | 0.92 | 8.2 | 0.58 | 78.3 | -7.11 | 1.04 | 16.2 (inactive) | 236 (inactive) | -0.95 (inactive) and -0.895 (inactive) and -2.66 (inactive) | -0.0697 (inactive) | 0.0166 (inactive) | -0.0157 (inactive) | -0.023 (inactive) | -0.00463 (inactive) | 0.0871 (inactive) | 0.0332 (inactive) | 0.0991 (inactive) | 0.00259 (inactive) | –
5 | CCCNC(C)C(=O)Nc1ccccc1C (configuration not stated) | 1.52 | 1.18 | -3.71 | 0.7 | 74.9 | 3.66 | 1.11 | 13.5 (inactive) | 270 (inactive) | 0.075 (inactive) and 0.325 (inactive) and 0.175 (inactive) | 0.00249 (inactive) | 0.0464 (inactive) | 0.0146 (inactive) | -0.0185 (inactive) | -0.0216 (inactive) | -0.0631 (inactive) | 0.0403 (inactive) | -0.00233 (inactive) | 0.0338 (inactive) | –
6 | Cc1nc2ccccn2c(=O)c1CCN1CCC(C(=O)c2ccc(F)cc2)CC1 | – | – | – | – | – | – | – | 8.08 (inactive) | 234 (inactive) | -1.02 (inactive) and -0.645 (inactive) | 0.0396 (inactive) | -0.00369 (inactive) | 0.0319 (inactive) | -0.0679 (inactive) | -0.025 (inactive) | -0.0266 (inactive) | -0.0363 (inactive) | -0.0285 (inactive) | 0.00703 (inactive) | -1.94 (inactive)
7 | CCS(=O)(=O)CCn1c([N+](=O)[O-])cnc1C | – | – | – | – | – | – | – | 3.33 (inactive) | 232 (inactive) | 0.655 (inactive) and 0.575 (inactive) | 0.0365 (inactive) | -0.0231 (inactive) | -0.041 (inactive) | -0.0103 (inactive) | 0.0103 (inactive) | -0.0101 (inactive) | -0.0183 (inactive) | -0.0453 (inactive) | -0.0158 (inactive) | -0.45 (inactive)
8 | COc1ccc2cc(CCC(C)=O)ccc2c1 | 10.1 | 0.11 | – | 0.7 | 91.3 | 13.8 | 0.329 | 4.83 (inactive) | 213 (inactive) | 0.395 (inactive) and 0.51 (inactive) | -0.0534 (inactive) | -0.0818 (active) | -0.162 (active) | -0.0634 (inactive) | -0.0871 (active) | -0.284 (active) | -0.233 (active) | -0.216 (active) | -0.0751 (inactive) | –
9 | C[C@@H]1O[C@@H](OC[C@H]2O[C@@H](Oc3c(-c4ccc(O)c(O)c4)oc4cc(O)cc(O)c4c3=O)[C@H](O)[C@@H](O)[C@@H]2O)[C@H](O)[C@H](O)[C@H]1O | 3.3 | 1.12 | 13.8 | 1.08 | 48.6 | 32.8 | 0.985 | – | 242 (inactive) | – | 0.04 (inactive) | 0.0273 (inactive) | -0.0248 (inactive) | -0.026 (inactive) | 0.0426 (inactive) | -0.0081 (inactive) | 0.00535 (inactive) | -0.00112 (inactive) | 0.0255 (inactive) | 0.702 (inactive)
10 | CN(C)CC/C=C1\c2ccccc2COc2ccccc21 | – | – | – | – | – | – | – | 18.8 (inactive) | 222 (inactive) | -0.51 (inactive) and -1.11 (inactive) | 0.078 (inactive) | 0.0812 (active) | 0.0925 (inactive) | 0.0287 (inactive) | -0.0142 (inactive) | 0.119 (active) | 0.0609 (inactive) | 0.0396 (inactive) | -0.0225 (inactive) | –
11 | C[C@]12CCC(=O)C=C1CC[C@@H]1[C@@H]2C(=O)C[C@@]2(C)[C@H]1CC[C@]2(O)C(=O)CO | – | – | – | – | – | – | – | 29.6 (inactive) | 220 (inactive) | 0.195 (inactive) | -0.034 (inactive) | 0.0238 (inactive) | -0.00179 (inactive) | 0.0148 (inactive) | -0.0438 (inactive) | -0.0165 (inactive) | -0.0316 (inactive) | 0.0193 (inactive) | 0.0155 (inactive) | 0.291 (inactive)
12 | Cc1cccc(Nc2ccncc2S(=O)(=O)NC(=O)NC(C)C)c1 | – | – | – | – | – | – | – | 8.33 (inactive) | 241 (inactive) | 1.21 (inactive) | 0.0627 (inactive) | -0.0041 (inactive) | -0.0278 (inactive) | -0.0447 (inactive) | -0.147 (active) | 0.0246 (inactive) | 0.0124 (inactive) | 0.029 (inactive) | 0.0277 (inactive) | 0.676 (inactive)
13 | O=C1[C@H](CC[C@H](O)c2ccc(F)cc2)[C@@H](c2ccc(O)cc2)N1c1ccc(F)cc1 | – | – | – | – | – | – | – | – | 228 (inactive) | – | 0.33 (active) | 0.0773 (inactive) | 0.106 (active) | 0.0312 (inactive) | -0.0195 (inactive) | 0.416 (active) | 0.12 (active) | 0.207 (active) | 0.0256 (inactive) | -0.399 (inactive)
14 | CCCSc1ccc2nc(NC(=O)OC)[nH]c2c1 | 25.8 | 0.16 | -16.6 | 0.88 | 11.8 | 21.4 | 0.174 | 0.917 (inactive) | 254 (inactive) | 0.56 (inactive) and -0.955 (inactive) | -0.0515 (inactive) | 0.0117 (inactive) | -0.0654 (inactive) | -0.0345 (inactive) | 0.0372 (inactive) | 0.0301 (inactive) | 0.0234 (inactive) | -0.0656 (inactive) | -0.017 (inactive) | –
15 | C[C@]12C=CC(=O)C=C1CC[C@@H]1[C@@H]2C(=O)C[C@@]2(C)[C@H]1CC[C@]2(O)C(=O)CO | – | – | – | – | – | – | – | 15.9 (inactive) | – | 0.315 (inactive) and 0.45 (inactive) | 0.00863 (inactive) | 0.0137 (inactive) | 0.000343 (inactive) | -0.00874 (inactive) | -0.0236 (inactive) | -0.0318 (inactive) | 0.028 (inactive) | -0.00291 (inactive) | -0.00226 (inactive) | –
16 | c1ccc(-c2ccc(C(c3ccccc3)n3ccnc3)cc2)cc1 (configuration not stated) | – | – | – | – | – | – | – | – | 204 (inactive) | -1.87 (inactive) and -2.02 (inactive) | 0.00744 (inactive) | 0.0145 (inactive) | 0.00227 (inactive) | 0.0139 (inactive) | -0.0477 (inactive) | 0.164 (active) | -0.336 (active) | -0.0228 (inactive) | -0.0124 (inactive) | -0.348 (inactive)
17 | COc1ccc([C@@H]2Sc3ccccc3N(CCN(C)C)C(=O)[C@@H]2OC(C)=O)cc1 | – | – | – | – | – | – | – | 19.4 (inactive) | 243 (inactive) | – | 0.0592 (inactive) | -0.00376 (inactive) | 0.0311 (inactive) | 0.0123 (inactive) | -0.0404 (inactive) | 0.0836 (inactive) | 0.0243 (inactive) | 0.104 (inactive) | 0.0487 (inactive) | –
18 | Cc1cccc(Nc2ccccc2C(=O)O)c1C | 14.9 | 0.19 | 14.6 | 1 | 32.9 | -12.3 | 0.495 | 12.2 (inactive) | 235 (inactive) | 0.385 (inactive) and 1.06 (inactive) | 0.147 (active) | 0.111 (active) | 0.146 (active) | 0.101 (active) | 0.009 (inactive) | 0.182 (active) | 0.117 (active) | 0.0837 (inactive) | 0.00462 (inactive) | –
19 | Cc1onc(-c2ccccc2)c1-c1ccc(S(N)(=O)=O)cc1 | – | – | – | – | – | – | – | – | 275 (inactive) | -0.505 (inactive) | 0.0307 (inactive) | 0.0548 (inactive) | 0.0618 (inactive) | 0.00659 (inactive) | 0.0179 (inactive) | 0.0767 (inactive) | 0.0842 (inactive) | 0.0327 (inactive) | -0.0445 (inactive) | 0.865 (inactive)

Reference: PubChem BioAssay
